This passage reports outcome results from PubChem BioAssay AID687041 (Broad Institute, 2013).

The nature of the assay: miR-122 quantity in Huh7 after inhibitor exposure – cell-based, RT-qPCR, dry powder, orthogonal assay for miR-122 inhibitor project, dose response (AID 687041). In general terms: Quantitative PCR measures a nucleic acid by following its amplification.

Molecules are shown by their SMILES. Results with a measured potency or affinity are listed apart. Active and inactive are the calls of the source.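 The calls were made as follows: active = compounds lowering miR-122 whose fitted half-maximal concentration is at most twice the top tested dose; inconclusive = flat fit with moderate reduction, or poor fit quality; inactive = the rest.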

On to `O=C(CN1CCOCC1)Nc1ccc(Br)cc1C(=O)c1ccccc1`, for which the compound was called inactive.
